# sEH activator: activators of human soluble epoxide hydrolase. P34913. purified human sEH enzymatic activity, activator screen. activation, % at 2 µM. 0.04% of 91,000 active. AID 717; in the data active = activation above about 37%
# sEH inhibitor: blocks human soluble epoxide hydrolase activity. P34913. recombinant human sEH enzymatic activity assay. inhibition, % at 2 µM. 0.34% of 91,000 active. AID 707; in the data active = inhibition above about 80%
# PLAP activator: activators of human placental alkaline phosphatase; 1.2% of 96,000 active; activation fold at 20 µM; purified PLAP enzyme, luminescent substrate read-out; stronger effect = higher value; P05187; in the data active = activation fold above about 2
# Target sequence (P05187 whole entry, looked up): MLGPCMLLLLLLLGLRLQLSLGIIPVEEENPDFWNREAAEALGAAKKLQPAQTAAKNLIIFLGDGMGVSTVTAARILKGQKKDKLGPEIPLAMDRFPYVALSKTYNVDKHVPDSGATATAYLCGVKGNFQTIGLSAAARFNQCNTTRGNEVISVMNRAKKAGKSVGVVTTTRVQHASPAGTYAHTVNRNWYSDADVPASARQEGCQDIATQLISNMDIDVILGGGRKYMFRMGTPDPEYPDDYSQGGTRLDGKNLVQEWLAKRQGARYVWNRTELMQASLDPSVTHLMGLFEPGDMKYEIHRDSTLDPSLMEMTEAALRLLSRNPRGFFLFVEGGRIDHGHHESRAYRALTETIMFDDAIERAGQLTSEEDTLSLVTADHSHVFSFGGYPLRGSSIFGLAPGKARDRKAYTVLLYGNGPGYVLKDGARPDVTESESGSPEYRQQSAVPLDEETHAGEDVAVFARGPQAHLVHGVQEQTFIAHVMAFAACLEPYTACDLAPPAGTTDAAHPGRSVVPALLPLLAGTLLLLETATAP
# BAP1 block: human BAP1 deubiquitinase inhibition. calls only at 20 µM. 0.48% of 72,000 active. recombinant BAP1, Ub-AMC hydrolysis fluorescence kinetic; stronger effect = lower value. Q92560;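 active = activity remaining at or below 50% of control, provided the compound also passes the data quality filters; inactive = the rest, including low values that fail the filters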;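 also: 100% = DMSO wells rate and 0% = substrate alone blank rate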
# * hit, by the source's call; i = inactive; . = not tested or not shown; + = active, no number. Most compounds without a hit are left out; they make up all but 1.5% or so of the library.
SMILES,sEH activator,sEH inhibitor,PLAP activator,BAP1 block
N#Cc1cc(Nc2ccc(Cc3ccncc3)cc2)c([N+](=O)[O-])cc1C#N,.,.,.,i
CCCCC1CCC(c2nc(-c3ccc(Br)cc3)no2)CC1 (stereo unspecified),.,.,.,i
CCc1ccc(-n2nnnc2SCC(=O)NNC(=O)c2ccco2)cc1,0,2,2.3*,.
Cc1cc(F)ccc1S(=O)(=O)Nc1ccccc1C(=O)Nc1ncn[nH]1,.,.,2.9*,.
CCN1CCN(C(=O)c2cc3cc4cc(OC)ccc4nc3s2)CC1,.,.,1.5,i
Cc1cc(Cl)ccc1N(CC(=O)N=Nc1c(O)[nH]c2ccccc12)S(C)(=O)=O,-7,8,2.1*,.
Cc1nc(SCC(=O)c2ccc(F)cc2)n[nH]1,.,.,2.3*,i
O=C1CCCC2=C1C(c1ccccc1)CS2 (stereo unspecified),.,.,.,i
Cc1cccc(NC(=S)NNC(=O)c2ccco2)c1,-4,4,2.1*,.
COCCn1nnnc1C(c1ccccn1)N1CCN(c2cc(Cl)ccc2C)CC1 (stereo unspecified),4,-2,1.6,.
Oc1c(C(c2ccco2)N2CCN(C(c3ccccc3)c3ccccc3)CC2)sc2ncnn12 (stereo unspecified),0,0,2.1*,i
O=C(NCc1ccco1)c1ccccc1NS(=O)(=O)c1ccc(Cl)s1,8,-6,2.1*,.
Cn1c(CNc2ccccc2O)nc2ccccc21,10,-8,2.4*,i
CCn1c2ccccc2c2cc(C3Nc4ccccc4NC4=C3C(=O)CC(c3ccc(OC)c(OC)c3)C4)ccc21 (stereo unspecified),.,.,.,i
COc1ccc2c(c1)c(C(C)=O)c(C)n2-c1cccc(Br)c1,.,.,.,i
Cc1c(O)ccc(-c2[nH]ncc2-c2nc3ccccc3s2)c1O,-4,4,2.2*,.
COc1ccccc1CNC(=O)c1ccc(OCc2c(C)noc2C)c(OC)c1,-8,6,0.9,.
Cc1cc(NC(=O)c2c(F)cccc2Cl)n(-c2nc3ccccc3[nH]2)n1,-6,7,2.6*,.
Cc1ccc(NCc2nnc(SCCN3CCCCC3)n2CC2CCCO2)cc1Cl (stereo unspecified),12,-12,2*,i
Nc1nc2n(n1)C1(CCCCC1)C1=C(CCCC1)N2,1,-4,2.1*,i
CC(=O)c1c(C)[nH]c(C(=O)OCC(=O)N2CCN(S(=O)(=O)c3ccc(C)cc3C)CC2)c1C,1,0,2*,.
N#Cc1c(NC(=O)CN2C(=O)C3CC=C(Cl)CC3C2=O)sc2c1CCC2 (stereo unspecified),.,.,.,i
O=C(CCCN1C(=O)c2ccccc2C1=O)Nc1ccc(S(=O)(=O)N2CCOCC2)cc1,-71,71,0.9,i
O=C(Nc1ccc(Cl)cc1)NC1(C(=O)NCCCN2CCOCC2)CCCCC1,.,.,2.7*,i
O=C(NCCC1=CCCCC1)C1CCCN(c2nc3ccccc3o2)C1 (stereo unspecified),-96,96*,1.2,i
SMILES,sEH activator,sEH inhibitor,PLAP activator,BAP1 block
COC(=O)c1c(NC(=O)c2ccc(OC(C)C)cc2)sc2c1CCC(c1ccccc1)C2 (stereo unspecified),.,.,.,i
CS(=O)(=O)N(Cc1ccc(C(=O)NCc2ccco2)cc1)c1ccccc1,-19,19,1.2,i
CCN1CCN(c2nc3ccccc3nc2C(C#N)S(=O)(=O)c2ccc(C)cc2)CC1 (stereo unspecified),-4,2,1.5,.
O=C(CCC1CCCCC1)Nc1ncn[nH]1,6,-8,2*,i
Cc1ccc2c(C)nc(Nc3nc(CSc4nc5ccccc5[nH]4)cc(=O)[nH]3)nc2c1,-8,8,2.2*,.
CCC(CC)NC(=O)COC(=O)c1ccc(OCC(=O)Nc2ccccc2OC)c(OC)c1,-83,83*,0.7,.
CC1(C)CC(=O)c2cnn(-c3nc4ccccc4[nH]3)c2C1,.,.,2.1*,i
COc1ccc(NS(=O)(=O)c2cccc(C(=O)N/N=C(\C)c3ccc(-n4ccnc4)cc3)c2)cc1,-40,39,2.1*,.
CCOC(=O)c1ccc(Nc2ncnc3nc[nH]c23)cc1,.,.,1.2,.
COc1cc2nc(NCC3CCCO3)n3nc(-c4cccnc4)nc3c2cc1OC (stereo unspecified),1,0,2*,i
Cc1ccc(-c2cc(C(=O)N/N=C\c3cnn(C)c3C)c3ccccc3n2)cc1C,-2,3,2*,.
O=C(c1cnn2c1NC(c1ccc(Br)cc1)CC2C(F)(F)F)N1CCN(C(c2ccccc2)c2ccccc2)CC1 (stereo unspecified),.,.,.,i
O=C(CN1CCN(Cc2ccccc2F)C1=O)NCc1ccco1,2,-4,2*,.
COC(=O)c1cn[nH]c1NC(=S)Nc1ccc(Cl)c(Cl)c1,8,-11,2.5*,.
COc1ccc(C2C(C(=O)OCC(=O)Nc3ccc(C)cc3)CCC(=O)N2c2ccc(OC)cc2)cc1 (stereo unspecified),-17,19,2.4*,.
Cn1c(N)c(C(=O)c2cc(-c3ccccn3)nc3ccccc23)c(=O)[nH]c1=O,.,.,2*,i

# Screening results (PubChem BioAssay)
